Read-out in assay [1]: Human Leukocyte Antigen - DR isotype (HLADR), HLA-DRA (gene 3122)
Put plainly: BSK_BE3C_HLADR: BioMAP Diversity Plus: BE3C Assay for Human Leukocyte Antigen - DR isotype (HLADR) Biomarker Activity (AID 2283032). Particulars: primary human bronchial epithelial cells; actives raise or lower the signal. Put shortly:
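Cell-surface HLA-DR ELISA readout at 24 h after dosing in the BE3C primary human lung bronchial epithelial system; gain or loss of signal against DMSO, with parallel sulforhodamine B staining of total protein for overt cytotoxicity.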

Read-out in assay [2]: Interferon-gamma inducible Protein 10 (IP10), CXCL10 (gene 3627)
Put plainly: BSK_BE3C_IP10: BioMAP Diversity Plus: BE3C Assay for Interferon-gamma inducible Protein 10 (IP10) Biomarker Activity (AID 2283034). Particulars: primary human bronchial epithelial cells; actives raise or lower the signal. Put shortly: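 IP-10 quantified by ELISA in human primary bronchial epithelial cell cultures at 24 hours post-dosing. Gain or loss of signal fitted relative to DMSO; parallel SRB staining assessed overt cytotoxicity.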

Read-out in assay [3]: Monokine induced gamma interferon (MIG), CXCL9 (gene 4283)
Put plainly: BSK_BE3C_MIG: BioMAP Diversity Plus: BE3C Assay for Monokine induced gamma interferon (MIG) Biomarker Activity (AID 2283035). As to conditions: primary human bronchial epithelial cells; actives raise or lower the signal. The method, boiled down: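 ELISA quantified MIG after 24 h exposure of primary bronchial epithelial cultures, analysed in both directions relative to DMSO. Cytotoxicity tracked in parallel cultures by sulforhodamine B staining.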

Read-out in assay [4]: Transforming growth factor beta 1 (TGFb1), TGFB1 (gene 7040)
Put plainly: BSK_BE3C_TGFb1: BioMAP Diversity Plus: BE3C Assay for Transforming growth factor beta 1 (TGFb1) Biomarker Activity (AID 2283036;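 also: TGF-b1 protein level measured by ELISA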). As to conditions: primary human bronchial epithelial cells; actives raise or lower the signal. The method, boiled down:
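ELISA readout of TGF-b1 from human lung bronchial epithelial primary cells, taken 24 h post-treatment. Gain or loss of signal fitted relative to DMSO baseline, with parallel SRB staining for overt cytotoxicity.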

Read-out in assay [5]: Plasminogen activator inhibitor-1 (PAI1), SERPINE1 (gene 5054)
Put plainly: BSK_BE3C_PAI1: BioMAP Diversity Plus: BE3C Assay for Plasminogen activator inhibitor-1 (PAI1) Biomarker Activity (AID 2283037). Particulars: primary human bronchial epithelial cells; actives raise or lower the signal. The method, boiled down:
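PAI-1 was measured by ELISA in human primary bronchial epithelial cultures 24 h after chemical dosing, with cytotoxicity checked by SRB total-protein staining in parallel cultures. Activity was fitted in both directions relative to DMSO.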

Read-out in assay [6]: urokinase plasminogen activator (uPA), PLAU (gene 5328)
Kind of assay: BSK_BE3C_uPA: BioMAP Diversity Plus: BE3C Assay for urokinase plasminogen activator (uPA) Biomarker Activity (AID 2283038).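 As to outcome: uPA protein level quantified by ELISA in cell cultures; uPA read one day after compound addition.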 Particulars: primary human bronchial epithelial cells; actives raise or lower the signal. The method, boiled down: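 Using confluent primary human lung bronchial epithelial cultures, we dosed chemicals, waited 24 h, then ran a uPA ELISA, fitting bidirectionally against DMSO.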

Read-out in assay [7]: Urokinase-type plasminogen activator receptor (uPAR), PLAUR (gene 5329)
Kind of assay: BSK_BE3C_uPAR: BioMAP Diversity Plus: BE3C Assay for Urokinase-type plasminogen activator receptor (uPAR) Biomarker Activity (AID 2283039).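 Also: cells exposed to compound for one day before measurement.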 Particulars: primary human bronchial epithelial cells; actives raise or lower the signal. Put shortly: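 uPAR levels were measured by ELISA after 24 h compound treatment of primary human bronchial epithelial cells, fitted in both directions relative to DMSO. Parallel SRB staining served as the cytotoxicity read-out.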

Read-out in assay [8]: Interleukin-6 (IL6), IL6 (gene 3569)
Put plainly: BSK_CASM3C_IL6: BioMAP Diversity Plus: CASM3C Assay for Interleukin-6 (IL6) Biomarker Activity for (AID 2283040). Particulars: primary human coronary artery smooth muscle cells; actives raise or lower the signal.

Read-out in assay [9]: Tissue plasminogen activator (tPA), PLAT (gene 5327)
Put plainly: BSK_BE3C_tPA: BioMAP Diversity Plus: BE3C Assay for Tissue plasminogen activator (tPA) Biomarker Activity (AID 2283041).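 Also: tPA level quantified by ELISA one day after compound addition.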 As to conditions: primary human bronchial epithelial cells; actives raise or lower the signal. Put shortly: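 tPA measured by ELISA 24 h after dosing human primary bronchial epithelial cells (BE3C system). Changes in either direction were fitted against DMSO. Parallel cultures were stained with SRB to flag overt cytotoxicity.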

Read-out in assay [10]: Interleukin-8 (IL8), CXCL8 (gene 3576)
Put plainly: BSK_CASM3C_IL8: BioMAP Diversity Plus: CASM3C Assay for Interleukin-8 (IL8) Biomarker Activity (AID 2283042).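 Also: IL-8 protein level quantified by ELISA.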 Particulars: primary human coronary artery smooth muscle cells; actives raise or lower the signal.

Read-out in assay [11]: Human Leukocyte Antigen - DR isotype (HLADR), HLA-DRA (gene 3122)
Put plainly: BSK_CASM3C_HLADR: BioMAP Diversity Plus: CASM3C Assay for Human Leukocyte Antigen - DR isotype (HLADR) Biomarker Activity (AID 2283043).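 Also: cell-surface HLA-DR protein level quantified by ELISA.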 As to conditions: primary human coronary artery smooth muscle cells; actives raise or lower the signal.

Read-out in assay [12]: Macrophage colony-stimulating factor (MCSF), CSF1 (gene 1435)
Kind of assay: BSK_CASM3C_MCSF: BioMAP Diversity Plus: CASM3C Assay for Macrophage colony-stimulating factor (MCSF) Biomarker Activity (AID 2283044).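 Also: M-CSF protein amount quantified by ELISA after 24 h exposure.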 As to conditions: primary human coronary artery smooth muscle cells; actives raise or lower the signal.

Read-out in assay [13]: Low-density lipoprotein receptor (LDLR), LDLR (gene 3949)
Put plainly: BSK_CASM3C_LDLR: BioMAP Diversity Plus: CASM3C Assay for Low-density lipoprotein receptor (LDLR) Biomarker Activity (AID 2283045).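 Also: LDLR protein level on the cell surface quantified by ELISA.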 Particulars: primary human coronary artery smooth muscle cells; actives raise or lower the signal.

Read-out in assay [14]: Monocyte Chemoattractant Protein-1 (MCP1), CCL2 (gene 6347)
Put plainly: BSK_CASM3C_MCP1: BioMAP Diversity Plus: CASM3C Assay for Monocyte Chemoattractant Protein-1 (MCP1) Biomarker Activity (AID 2283046).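 Also: MCP-1 level quantified by ELISA 24 h after dosing.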 As to conditions: primary human coronary artery smooth muscle cells; actives raise or lower the signal.

Assay [15] is described as follows: BSK_CASM3C_Proliferation: Cell Proliferation Assessment in the BioMAP Diversity Plus: CASM3C Assay (AID 2283047).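 Also: sulforhodamine B total protein stain as relative cell number at 560 nm; sub-confluent cells exposed 48 h before staining; fitted both ways against DMSO so gain or loss of cell number.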 Particulars: primary human coronary artery smooth muscle cells.
Read-out in assay [16]: Monokine induced gamma interferon (MIG), CXCL9 (gene 4283)
Put plainly: BSK_CASM3C_MIG: BioMAP Diversity Plus: CASM3C Assay for Monokine induced gamma interferon (MIG) Biomarker Activity (AID 2283048).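 Also: MIG protein level measured by ELISA.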 Particulars: primary human coronary artery smooth muscle cells; actives raise or lower the signal.

Read-out in assay [17]: serum amyloid A (SAA), SAA1 (gene 6288)
Put plainly: BSK_CASM3C_SAA: BioMAP Diversity Plus: CASM3C Assay for serum amyloid A (SAA) Biomarker Activity (AID 2283049).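 Also: SAA protein level quantified by ELISA.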 As to conditions: primary human coronary artery smooth muscle cells; actives raise or lower the signal.

A short description of assay [18]: BSK_CASM3C_SRB: Viability Assessment in the BioMAP Diversity Plus: CASM3C Assay (AID 2283050). As to conditions: primary human coronary artery smooth muscle cells.
Read-out in assay [19]: Thrombomodulin, THBD (gene 7056)
Put plainly: BSK_CASM3C_Thrombomodulin: BioMAP Diversity Plus: CASM3C Assay for Thrombomodulin Biomarker Activity (AID 2283051).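 Also: thrombomodulin protein level measured by ELISA 24 h after dosing.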 As to conditions: primary human coronary artery smooth muscle cells; actives raise or lower the signal.

Read-out in assay [20]: Vascular cell adhesion molecule 1 (VCAM1), VCAM1 (gene 7412)
Put plainly: BSK_4H_VCAM1: BioMAP Diversity Plus: 4H Assay for Vascular cell adhesion molecule 1 (VCAM1) Biomarker Activity (AID 2283033).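 Also: cell-surface VCAM-1 protein measured by ELISA.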 Particulars: primary human endothelial cells (HUVEC); actives raise or lower the signal. The method, boiled down:
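VCAM-1 ELISA read 24 h after chemical dosing of HUVEC in the BioMAP 4H system, with gain or loss of signal fitted relative to DMSO. Parallel SRB staining (560 nm) checked overt cytotoxicity.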

Calls of active or inactive are those of the source. The calls were made as follows: active = hit-call score of the fitted dose curve at least 0.9, where 1 is the maximum; inactive = score below 0.9.

The results in this text go back to PubChem BioAssay (EPA / NIEHS).

By AC50 is commonly meant the concentration giving half of the maximal activity seen.

Regarding `CCCCCCCCCCCCCN1CC(C)OC(C)C1` (stereo unspecified), the result in [1], in assay [2], in [3], in [4], in assay [5] and in assay [6] was inactive. Moreover, the result in assay [7], in assay [8], in assay [9], in assay [10], in assay [11] and in assay [12] was inactive. The result in assay [13], in assay [14], in [15], in assay [16], in [17] and in [18] was inactive. Also, the outcome in assay [19] was inactive.

Regarding `OCCCBr`, the result in assay [1], in assay [20], in assay [2], in assay [3], in assay [4] and in [6] was inactive. Moreover, the outcome in [7], in assay [8], in [9], in assay [10], in assay [11] and in assay [12] was inactive. The outcome in [13], in [14], in assay [15], in assay [16], in assay [17] and in assay [18] was inactive. Also, the outcome in assay [19] was inactive.

With `c1ccc2c(c1)-c1cccc3cccc-2c13`, the result in assay [1], in assay [20], in assay [2], in assay [3], in assay [4] and in [6] was inactive. Moreover, the outcome in assay [7], in assay [8], in [9], in [10], in assay [11] and in [12] was inactive. The result in [13], in assay [14], in assay [15], in assay [16], in assay [17] and in [18] was inactive. Further, in assay [19], the result was inactive.

In the case of `ClCCOCCCl`, the result in [1], in assay [2], in assay [3], in [4], in [6] and in assay [7] was inactive. Moreover, the outcome in assay [8], in assay [9], in assay [10], in assay [11], in assay [12] and in assay [13] was inactive. The outcome in assay [14], in [15], in [16], in assay [17], in assay [18] and in assay [19] was inactive.

Regarding `O=[N+]([O-])c1ccc(Oc2ccc(Cl)cc2Cl)cc1`, the AC50 in assay [1] was 20 µM (active). The result in [2], in [3], in assay [4], in [6], in [7] and in assay [8] was inactive. In addition, the result in assay [9], in assay [10], in assay [11], in [12], in assay [13] and in assay [14] was inactive. The result in [15], in assay [16], in [17], in [18] and in assay [19] was inactive.

As to `O=[N+]([O-])C(Br)(CO)CO`, the outcome in [1], in assay [2], in assay [3], in assay [4], in assay [7] and in assay [8] was inactive. The result in [9], in assay [12] and in assay [13] was inactive. Moreover, the AC50 in assay [6] was 4.02 µM (active); in [10] it was 34.3 µM (active); in assay [11] it was 29.5 µM (active); in [14], 28.1 µM (active); in assay [15], 24.7 µM (active); in assay [16], 32.7 µM (active). Besides, the AC50 is 30.3 µM (active) in assay [17], 32.7 µM (active) in [18] and 24.7 µM (active) in assay [19].
